# Assay outcomes as filed in PubChem.
# D1 antag = Antagonist of Human D 1 Dopamine Receptor: qHTS; D(1A) dopamine receptor (Homo sapiens), P21728; HEK293 TREx D1 cells, calcium flux, dopamine EC80; stronger effect = lower value; activity change, negative = inhibition, % at 10 µM; 360,000 tested, 3.2% active; in the data active = activity change below about -30%; note: % is set by controls: 0 for no effect and ±100 for the full control effect
# Target sequence (P21728 whole entry, looked up): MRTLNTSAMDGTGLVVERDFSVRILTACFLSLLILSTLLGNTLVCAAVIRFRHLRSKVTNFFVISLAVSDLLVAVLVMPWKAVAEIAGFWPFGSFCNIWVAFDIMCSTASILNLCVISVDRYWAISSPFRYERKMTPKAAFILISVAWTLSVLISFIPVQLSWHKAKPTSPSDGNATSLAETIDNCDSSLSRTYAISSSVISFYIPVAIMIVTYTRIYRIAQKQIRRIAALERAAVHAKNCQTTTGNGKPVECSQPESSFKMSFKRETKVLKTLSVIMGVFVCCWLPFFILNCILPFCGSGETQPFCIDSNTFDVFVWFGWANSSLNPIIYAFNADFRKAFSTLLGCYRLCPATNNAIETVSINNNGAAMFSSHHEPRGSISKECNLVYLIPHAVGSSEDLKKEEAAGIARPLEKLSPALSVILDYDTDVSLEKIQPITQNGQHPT
#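 Compound effects on dopamine-evoked calcium signalling were measured in tetracycline-induced HEK293 Trex D1 cells. Dopamine at EC80 followed a 180 s compound pre-read, and fluorescence was tracked kinetically for 180 s more.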
# TRHR agonist = qHTS for Small Molecule Agonists and Allosteric Enhancers of Human TRH Receptor: Primary Screen for Agonists. Thyrotropin-releasing hormone receptor (Homo sapiens), P34981. TRHR cells, calcium flux fluo-8, FDSS agonist mode. activation, % at 2 µM. 360,000 tested, 0.18% active; note: 0% is about no effect
#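 Read-out: compound-evoked intracellular calcium rise in TRHR cells, fluo-8 dye, kinetic FDSS fluorescence at 1 s/cycle following a 10-cycle baseline. Cells cultured overnight before dye loading (30 min–1.5 h, RT).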
# D1 PAM = Potentiators of Human D1 Dopamine Receptor: qHTS. 360,000 tested, 0.036% active. potentiation, % at 10 µM. HEK293 TREx D1 cells, calcium flux, dopamine EC20 potentiation. D(1A) dopamine receptor (Homo sapiens), P21728. AID 504651, 2011; in the data active = potentiation above about 30%; note: 0% is about no effect
# D1 ag = Allosteric Agonists of the Human D1 Dopamine Receptor: qHTS | D(1A) dopamine receptor (Homo sapiens), P21728 | AID 504660, 2011 | activation, % at 2 µM | 360,000 tested, 1% active | HEK293 T-REx D1 cells, calcium flux, agonist mode; note: 0% is about no effect
#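 Agonism was scored from calcium flux recorded over 180 s (1 read/s) after pintool compound addition, following a 10-cycle baseline. Cells were inducible force-coupled HEK293 TREx D1, plated overnight at 30 C and loaded with no-wash calcium dye.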
# TRHR enhancer = qHTS for Small Molecule Agonists and Allosteric Enhancers of Human TRH Receptor: Primary Screen for Enhancers. TRHR cells, fluo-8 calcium fluorescence, EC20 TRH enhancement. enhancement, % at 2 µM. 360,000 tested, 0.66% active; in the data active = enhancement above about 30%; note: 0% is about no effect
#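 TRHR-expressing cells loaded with fluo-8 calcium dye were read kinetically (ex 480/em 530) during compound addition, then stimulated with an EC20 of TRH (10 nM final). Enhancement of the Gq-mediated intracellular calcium response was scored.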
# * = called active by the depositor; . = no result shown; ! = not confirmed by another sample. Compounds with a hit are over-represented: about 4.7% of the library has one in this group of screens. Cut-off read from the data, not from the text of the source, unless noted: active = activation above about 30%; inactive = the rest.
SMILES,D1 antag,TRHR agonist,D1 PAM,D1 ag,TRHR enhancer
COc1ccc(OC)c(/C=C/C(=O)N(C)CC(=O)Nc2ccc(C)cc2)c1,8,0,-1,2,9
O=[N+]([O-])c1ccc(-c2nc(-c3cccs3)c(-c3cccs3)[nH]2)cc1,-11,0,-2,38*,3
Cc1ccc(CNCc2ccc3c(c2)n(C)c(=O)n3C)cc1,11,0,-1,5,-1
Cc1cccc(C(=O)N2CCN=C2SCc2ccc([N+](=O)[O-])cc2)c1,5,0,4,6,1
CCCN1CCN(CCCNC(=O)c2cc3c(s2)-c2ccccc2OC3)CC1,-12,0,-11,5,37*!
CCOc1ccc(NC(=O)Cn2c(=O)cc(C)c3c(C)nn(-c4cccc(Cl)c4C)c32)cc1,3,0,-3,4,-7
Cc1cc(C)nc(/N=C(\N)Nc2ccc(C(C)C)cc2)n1,-23,7,0,35*,-1
Cc1oc(-c2ccc(C(=O)NCc3ccccc3F)cc2)nc1COc1ccccc1,-54*,1,-4,11,-20
Cc1ccc2nc(/C(C#N)=C\c3cc(O)ccc3[N+](=O)[O-])[nH]c2c1,2,0,-6,0,-3
O=C(NCCC1=CCCCC1)c1ccc2c(c1)sc1nc(-c3ccc(F)cc3)cn12,-2,0,-3,1,3
CCOC(=O)c1c(NC(=O)c2c(-c3ccccc3)noc2C)sc(C)c1-c1ccccc1,6,0,0,3,1
O=C(C/C(=N/O)c1ccccc1O)C(F)F,-32*,2,-7,3,9
Cc1cccc(-n2c3nc(=O)[nH]c(=O)c-3cc3c(Cl)cccc32)c1C,27,-1,0,16,-3
COc1ccccc1NS(=O)(=O)c1cccc(C(=O)NN=C2CCCCCC2)c1,-3,0,-2,1,16
COc1ccc(S(=O)(=O)NCCc2sc(-c3cccnc3)nc2C)c(F)c1,5,0,-4,1,-1
C=CCNC(=O)C1CC(=O)N(c2ccc(OCC(=O)Nc3ccc(OC)cc3)cc2)C1 (stereo unspecified),16,1,-1,-1,2
COc1ccc(S(=O)(=O)N2CCCOC2CNC(=O)C(=O)NCc2ccccc2F)cc1C (stereo unspecified),-32*,0,-5,6,-4
Cc1ccc(OCC(=O)Nn2c(C)nc3ccccc3c2=O)c(C(C)C)c1,-22,-1,5,35*,3
CCCCN(CCCNC(=O)C1CCN(S(=O)(=O)N2CCOCC2)CC1)c1ccccc1,-35*,-1,-4,3,-4
Nc1c(C(=O)c2ccccc2)sc2nsc(SCCN3CCCC3)c12,-34*,54*,-4,167*,-8
Cc1ccc(S(=O)(=O)NCCc2c[nH]c3ccccc23)cc1,-19,0,-6,4,-1
CCN1CN=C(NS(=O)(=O)c2ccc(C)cc2)NC1,.,0,-1,34*,9
COc1ccc(/C=C(\C#N)C(=O)OCC(=O)NCc2ccccc2)cc1,0,0,1,0,0
Cc1ccccc1C1CC(c2ccccc2)Nc2ncnn21 (stereo unspecified),8,-1,.,5,12
O=C(NCCc1ccccc1)c1cc(S(=O)(=O)N2CCCC2)ccc1F,-7,0,3,4,1
SMILES,D1 antag,TRHR agonist,D1 PAM,D1 ag,TRHR enhancer
CCC1CN(C(=O)N2CCC(C(=O)Nc3cc(C)ccc3C)CC2)c2ccccc2O1 (stereo unspecified),1,0,-1,0,0
CSc1cccc(NC(=O)CN2C(=O)COc3ccc(Cl)cc32)c1,-13,0,-3,5,-1
COC(=O)[C@H]1[C@H]2C[C@@H]3c4[nH]c5cc(OC)ccc5c4CCN3C[C@H]2C[C@@H](OC(=O)c2ccc(N)cc2)[C@@H]1OC,-66*,2,4,3,15
Cc1nc2nc(SCC(=O)C(C)(C)C)[nH]c2cc1Br,-47*,1,-8,0,-6
COC(=O)c1cn(Cc2ccc(C(F)(F)F)cc2)cc(F)c1=O,-31*,0,-7,0,-8
CCOC(=O)c1c(-c2ccc(C)cc2)csc1NC(=O)c1cc(=O)c2cc(C)cc(C)c2o1,8,0,-2,2,1
COc1ccc(-c2onc(C)c2C)cc1S(=O)(=O)Nc1cccc(C#N)c1,-19,0,-5,7,-5
Cc1ccc(-c2noc(C3CCCN(C(=O)c4cccc(F)c4)C3)n2)cc1 (stereo unspecified),-31*,1,1,11,-3
COc1ccc(-c2nnn(CC(=O)N(CCCN3CCOCC3)C(C(=O)NC3CCCC3)c3ccco3)n2)cc1 (stereo unspecified),-32*,-1,1,4,-1
COc1ccnc(Oc2ccc(Cl)cc2)c1C#N,-35*,0,-7,0,-7
CCc1nnc(NC(=O)C2=NN(C3CCS(=O)(=O)C3)C(=O)CC2)s1 (stereo unspecified),-2,0,-2,3,12
Cc1cc(C)c(C(=O)N2CCCC(Nc3ccc(F)cc3)C2)o1 (stereo unspecified),-17,0,-1,1,-8
CCn1c(N2CCN(C(=S)NCC(C)C)CC2)nc2ccccc21,-3,0,-3,5,-6
CCCOc1ccccc1OCC(=O)Nc1cc(Cl)ccc1-n1cncn1,-71*,0,-11,6,5
Cc1ccc(NC(=O)NCCN2CCCCC2)cc1,3,0,-3,3,-2
O=C(c1ccc(S(=O)(=O)NCC2CCCO2)cc1)N1CCc2ccccc21 (stereo unspecified),-51*,-1,-6,13,0
Cc1cc(Cl)ccc1NC(=S)NCc1ccccc1Cl,-32*,1,-7,20,-3
O=C(NNc1ccccn1)c1ccccc1CC[N+](=O)[O-],-44*,0,-10,2,-9
CN(Cc1ccsc1)C(=O)CCc1nnc(Cc2c[nH]c3ccccc23)o1,2,0,-2,0,36*
Oc1ccccc1CNCC12CC3CC(CC(C3)C1)C2,1,-2,-7,53*,-1
COc1ccc(-c2nn3c(-c4ccccc4C)nnc3c3ccccc23)cc1,-19,0,-2,3,-3
O=C(NCC1CCN(Cc2cccc(Cl)c2)CC1)Nc1ccc(F)c(Cl)c1,-6,2,-4,21,-1
